In PubChem BioAssay AID624141 (Broad Institute, 2012):
In all, about 17,000 compounds went through this assay and about 260 (1.5%) were called active. The sample holds actives, similar compounds and a random draw of the others, so the mix is not that of the screen.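 The calls were made as follows: active = spot fluorescence over background with P-value below 7% in all four replicate spots, showing protein binding; inactive = the rest.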

The compounds below were run against Myc proto-oncogene protein (Homo sapiens) (UniProt P01106) (assay: binders of human c-Myc, primary screen, biochemical, small molecule microarray, anti-His fluorescence (AID 624141)). Details: His-c-Myc binding.
Sequence of Myc proto-oncogene protein (Homo sapiens) (P01106 whole entry, looked up): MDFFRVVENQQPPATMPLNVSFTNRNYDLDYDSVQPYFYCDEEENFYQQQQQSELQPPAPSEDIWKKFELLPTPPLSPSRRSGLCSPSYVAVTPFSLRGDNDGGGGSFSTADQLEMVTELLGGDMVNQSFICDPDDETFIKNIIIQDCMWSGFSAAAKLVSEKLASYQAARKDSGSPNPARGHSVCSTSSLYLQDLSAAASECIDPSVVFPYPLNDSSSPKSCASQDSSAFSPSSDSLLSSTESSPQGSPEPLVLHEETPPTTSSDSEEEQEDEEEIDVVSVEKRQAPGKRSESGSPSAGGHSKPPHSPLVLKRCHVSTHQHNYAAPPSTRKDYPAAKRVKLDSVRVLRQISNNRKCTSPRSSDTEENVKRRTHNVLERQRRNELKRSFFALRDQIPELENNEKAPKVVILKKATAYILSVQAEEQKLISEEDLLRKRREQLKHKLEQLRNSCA
In the case of `Cc1nnc(SCc2cc(=O)[nH]c(N3CCN(Cc4ccccc4)CC3)n2)s1`, the outcome was “inactive”. With `Cn1nnc(NC(=O)COc2ccc(Cl)cc2Cl)n1` the outcome was “inactive”. `O=c1c2ccccc2[nH]c(=S)n1CCN1CCC(=C(c2ccc(F)cc2)c2ccc(F)cc2)CC1` was tested, and the outcome was “active”. With `C[C@@H]1CN([C@H](C)CO)C(=O)Cc2cc(NC(=O)C3CC3)ccc2O[C@H]1CN(C)Cc1ccc2c(c1)OCO2` the outcome was “inactive”. For `COc1ccc(S(=O)(=O)Nc2cccc3c2O[C@H](CN(C)Cc2ccc4c(c2)OCO4)[C@H](C)CN([C@@H](C)CO)C3=O)cc1`, the outcome was “inactive”. For `C[C@H](CO)N1C[C@H](C)[C@@H](CN(C)C)Oc2c(NC(=O)Nc3ccc(F)cc3)cccc2C1=O`, the outcome was “inactive”. With `C[C@@H]1CN([C@H](C)CO)C(=O)c2cccc(NC(=O)Nc3ccccc3)c2O[C@@H]1CN(C)C(=O)NC1CCCCC1` the outcome was “inactive”. For `CCCCCc1ccc(/C=C/C(=O)Nc2ccccc2C(=O)O)cc1`, the outcome was “active”. In the case of `Cc1noc(C)c1NC(=O)Nc1ccc2c(c1)CC(=O)N([C@@H](C)CO)C[C@@H](C)[C@@H](CN(C)C(=O)NC(C)C)O2`, the outcome was “inactive”. `C[C@@H]1CN([C@@H](C)CO)C(=O)c2cccc(NC(=O)Nc3ccc(F)cc3)c2O[C@@H]1CN(C)Cc1ccc(C(=O)O)cc1` was tested, and the outcome was “inactive”. With `Cc1noc(C)c1S(=O)(=O)N(C)C[C@H]1Oc2c(NC(=O)c3cnccn3)cccc2C(=O)N([C@H](C)CO)C[C@H]1C` the outcome was “active”. For `O=C1NC(Cc2c[nH]c3ccccc23)C(=O)N2CCCC12` (stereo unspecified), the outcome was “inactive”. For `COCCOC(=O)N1C(=O)[C@@]2(c3cc(C#CCNC(N)=O)ccc31)[C@H](C(=O)N1CCN(c3ncccn3)CC1)[C@H]1C(=O)O[C@H](c3ccccc3)[C@H](c3ccccc3)N1[C@@H]2c1ccccc1OCCO`, the outcome was “inactive”. In the case of `COc1ccc(C[C@H]2COC(=O)[C@@H]2Cc2ccc(O[C@@H]3O[C@H](CO)[C@@H](O)[C@H](O)[C@H]3O)c(OC)c2)cc1OC`, the outcome was “inactive”. `O=C(NCc1ccccc1)C1=C[C@H](C2CC2)C[C@H](OCc2ccc(CO)cc2)O1` was tested, and the outcome was “inactive”. `C[C@@H]1CN([C@H](C)CO)C(=O)Cc2cc(NC(=O)C3CC3)ccc2O[C@H]1CN(C)Cc1ccc(Cl)c(Cl)c1` was tested, and the outcome was “active”. For `COc1cc(/C=C/C(=O)O[C@@H]2O[C@H](CO[C@@H]3O[C@H](CO)[C@@H](O)[C@H](O)[C@H]3O)[C@@H](O)[C@H](O)[C@H]2OC(=O)/C=C/c2cc(OC)c(O)c(OC)c2)cc(OC)c1O`, the outcome was “inactive”. `COc1cccc(NC(=O)c2cc([N+](=O)[O-])ccc2NC(=O)CN2CCCCCC2)c1` was tested, and the outcome was “inactive”. In the case of `c1ccc2[nH]c(NCCN3CCOCC3)nc2c1`, the outcome was “inactive”. `C[C@@H]1CN([C@H](C)CO)C(=O)c2cccc(NS(C)(=O)=O)c2O[C@@H]1CN(C)C(=O)Nc1cccc2ccccc12` was tested, and the outcome was “inactive”. In the case of `C[C@H](CO)N1C[C@H](C)[C@H](CN(C)C(=O)CCC(F)(F)F)OCCCC[C@H](C)Oc2ccc(NS(C)(=O)=O)cc2C1=O`, the outcome was “active”. For `CN(C)CC/C=C1\c2ccccc2CSc2ccccc21`, the outcome was “inactive”. In the case of `O=C(CN1CCOCC1)Nc1ccc(S(=O)(=O)N2CCCC2)cc1`, the outcome was “inactive”. With `CNC[C@@H]1Oc2c(NC(=O)Nc3ccccc3)cccc2C(=O)N([C@@H](C)CO)C[C@@H]1C` the outcome was “inactive”. `CCn1c2ccccc2c2nnc(SCC(=O)O)nc21` was tested, and the outcome was “inactive”. With `CC(C)NC(=O)N(C)C[C@H]1OCCCC[C@H](C)Oc2ccc(NC(=O)Nc3ccc4c(c3)OCO4)cc2C(=O)N([C@H](C)CO)C[C@@H]1C` the outcome was “inactive”. `C[C@H](CO)N1C[C@H](C)[C@@H](CN(C)C(=O)Nc2cccc3ccccc23)OCCCC[C@H](C)Oc2ccc(N(C)C)cc2C1=O` was tested, and the outcome was “active”. For `O=C1c2ccccc2[C@](Cc2ccccc2I)(C(=O)NCc2ccccc2)[C@H](c2ccc(CO)cc2)N1C1CCCCC1`, the outcome was “inactive”. With `CCc1ccc2c(c1)c1nc3ccccc3nc1n2CC(=O)OC` the outcome was “active”. With `COc1cc(/C=C/C(=O)NCCc2ccc(O)cc2)ccc1O` the outcome was “inactive”. For `C[C@@H]1CN([C@@H](C)CO)C(=O)c2cc(NC(=O)Cc3ccccc3)ccc2O[C@@H](C)CCCCO[C@@H]1CN(C)C(=O)Nc1ccccc1`, the outcome was “inactive”. In the case of `COc1ccc(C#Cc2ccc3c(c2)[C@]2(C(=O)N3)[C@H](c3ccccc3OCCO)N3[C@H](c4ccccc4)[C@H](c4ccccc4)OC(=O)[C@H]3[C@@H]2C(=O)N2CCCCCCC2)cc1`, the outcome was “active”. In the case of `Cc1cc(C)cc(Oc2c(C(F)(F)F)oc3cc(OCC(=O)O)ccc3c2=O)c1`, the outcome was “active”. In the case of `CN1CCN(C(=O)C2=C[C@@H](c3ccc(Br)cc3)C[C@@H](OCCCCO)O2)CC1`, the outcome was “inactive”. For `O=C(NCc1ccco1)c1nc2ncccn2n1`, the outcome was “inactive”. `O=C(Nc1ccc(Cl)cc1C(=O)NCc1ccco1)c1ccco1` was tested, and the outcome was “inactive”. For `Cc1ccc(C(=O)CSc2nsc3sc(C(=O)c4ccc(C)cc4)c(N)c23)cc1`, the outcome was “inactive”. For `Cc1noc(C)c1S(=O)(=O)Nc1ccc2c(c1)CC(=O)N([C@@H](C)CO)C[C@H](C)[C@H](CN(C)S(=O)(=O)c1ccc(Cl)cc1)O2`, the outcome was “inactive”. With `C[C@@H]1CN([C@@H](C)CO)C(=O)c2cc(NC(=O)Nc3cccc4ccccc34)ccc2O[C@@H]1CN(C)Cc1ccc(-c2ccccc2)cc1` the outcome was “inactive”. In the case of `C[C@@H]1CN([C@H](C)CO)C(=O)c2cc(NS(=O)(=O)c3ccccc3)ccc2O[C@@H](C)CCCCO[C@@H]1CN(C)C(=O)CCC(F)(F)F`, the outcome was “inactive”. In the case of `C[C@H](CO)N1C[C@H](C)[C@H](CN(C)Cc2ccc(C(=O)O)cc2)Oc2c(NC(=O)C3CCOCC3)cccc2C1=O`, the outcome was “inactive”. For `C[C@@H]1CCCCO[C@@H](CN(C)C(=O)CCC(F)(F)F)[C@@H](C)CN([C@H](C)CO)C(=O)c2cc(NC(=O)CCC(F)(F)F)ccc2O1`, the outcome was “inactive”. For `C[C@H]1CN([C@@H](C)CO)C(=O)CCCn2cc(nn2)CO[C@@H]1CN(C)S(=O)(=O)c1cccs1`, the outcome was “inactive”. For `COc1cc(O[C@@H]2O[C@H](CO[C@H]3OC[C@](O)(COC(=O)c4ccc(O)c(OC)c4)[C@H]3O)[C@@H](O)[C@H](O)[C@H]2O)ccc1O`, the outcome was “inactive”. With `C[C@@H]1CCCCO[C@@H](CN(C)Cc2ccc(C(=O)O)cc2)[C@H](C)CN([C@@H](C)CO)C(=O)c2cc(NC(=O)C3CCCCC3)ccc2O1` the outcome was “inactive”. `Cc1cc(C(=O)Nc2cccc3c2O[C@@H](CN(C)Cc2ccc4c(c2)OCO4)[C@@H](C)CN([C@@H](C)CO)C3=O)n(C)n1` was tested, and the outcome was “inactive”. In the case of `CN(C)CCCSc1ccccc1NC(=O)/C=C/c1ccccc1`, the outcome was “inactive”. `CCOC(=O)c1ccc(COC(=O)c2cc(=O)[nH]c3ccccc23)o1` was tested, and the outcome was “inactive”. With `C[C@@H]1CCCCO[C@H](CN(C)C(=O)Nc2ccccc2)[C@H](C)CN([C@H](C)CO)C(=O)c2cc(NC(=O)Nc3ccccc3)ccc2O1` the outcome was “inactive”. In the case of `Cc1noc(C)c1NC(=O)N(C)C[C@@H]1Oc2ccc(NC(=O)Nc3ccc4c(c3)OCO4)cc2C(=O)N([C@H](C)CO)C[C@H]1C`, the outcome was “inactive”. With `C[C@@H]1CCCCO[C@@H](CN(C)Cc2ccncc2)[C@@H](C)CN([C@@H](C)CO)C(=O)c2cc(N(C)C)ccc2O1` the outcome was “inactive”. `CC(C)NC(=O)Nc1ccc2c(c1)C(=O)N([C@@H](C)CO)C[C@@H](C)[C@H](CN(C)C(=O)Cc1ccccc1)OCCCC[C@H](C)O2` was tested, and the outcome was “inactive”. `CCCCc1nn(-c2ccccc2C(F)(F)F)c(=O)n1Cc1ccc(-c2ccccc2S(=O)(=O)NC(=O)c2sccc2C)cc1` was tested, and the outcome was “active”. With `CC(C)NC(=O)N(C)C[C@@H]1OCCCC[C@H](C)Oc2ccc(NC(=O)Nc3ccccc3)cc2C(=O)N([C@H](C)CO)C[C@@H]1C` the outcome was “inactive”. `C[C@@H]1CN([C@@H](C)CO)C(=O)c2cc(NS(C)(=O)=O)ccc2O[C@H]1CN(C)C(=O)Nc1ccc(F)cc1` was tested, and the outcome was “inactive”. `Nc1nnc(SCCN2C(=O)c3ccccc3S2(=O)=O)s1` was tested, and the outcome was “inactive”. In the case of `O=C(C1=C[C@H](c2csc3ccccc23)C[C@H](OCc2ccc(CO)cc2)O1)N1CCCCC1`, the outcome was “active”. For `Cc1nn(-c2ccccc2)c(CC(C)(C)C(=O)O)c1C(=O)O`, the outcome was “inactive”. In the case of `C[C@@H]1CN([C@H](C)CO)C(=O)c2cc(NC(=O)Nc3ccc4c(c3)OCO4)ccc2O[C@@H]1CN(C)Cc1ccc(C(F)(F)F)cc1`, the outcome was “inactive”. With `C[C@@H]1CN([C@@H](C)CO)C(=O)c2cc(NC(=O)C3CC3)ccc2O[C@H]1CN(C)C` the outcome was “inactive”. With `Cc1cccc(OCCCC(=O)Nc2sc3c(c2C(N)=O)CCCC3)c1C` the outcome was “inactive”. `CCOc1ccc(OCC(=O)Nc2cc(C)c(Cl)cc2OC)cc1` was tested, and the outcome was “inactive”. In the case of `C[C@H](CO)N1C[C@H](C)[C@H](CN(C)CC2CC2)Oc2ccc(NC(=O)c3ccncc3)cc2C1=O`, the outcome was “inactive”. `Cc1noc(C)c1S(=O)(=O)Nc1ccc2c(c1)C(=O)N([C@H](C)CO)C[C@@H](C)[C@H](CN(C)C(=O)NC(C)C)OCCCC[C@@H](C)O2` was tested, and the outcome was “inactive”. `Cc1noc(C)c1S(=O)(=O)Nc1ccc2c(c1)C(=O)N([C@H](C)CO)C[C@H](C)[C@H](CN(C)C(=O)CCC(F)(F)F)OCCCC[C@H](C)O2` was tested, and the outcome was “active”. `Cc1nc(SCC(=O)O)[nH]c(=O)c1Oc1ccccc1` was tested, and the outcome was “inactive”.
